PubChem BioAssay (Tox21)
Inconclusive results are not listed. A number with no mark means an inactive call. Calls of active or inactive are those of the source. Calls come from the whole dose curve; as a rule, active = well fitted cell-killing curve with a large enough effect in the repeat runs; inconclusive = weak or mixed curves, or effect the other way; inactive = flat fitted curve, though single readings scatter.

Assay: cAMP Responsive Elements (CRE) small molecule antagonists, cell-based qHTS assay: qHTS cell viability counter screen (AID 2060913); note: nearly all actives have a fitted effect of over 40% in size
Details: CRE-bla HEK293T viability, CellTiter-Glo luminescence, 5 h; series mostly up to 92.4 µM; viability change, negative = cytotoxic: at the top concentration
How it was run: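 Cytotoxicity counter screen multiplexed with the CRE-bla antagonist read: HEK293T cells in DMEM with dialyzed FBS and 25 mM HEPES were treated 3 hrs under 0.25 uM final NKH477, then viability measured by CellTiter-Glo luminescence.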
% is set by controls: 0 for no effect and ±100 for the full control effect; potency is the fitted concentration of half-maximal effect.

Compound | viability change, negative = cytotoxic | Potency
Fc1cc(Br)ccc1CBr | -4.96% [at 42.5 µM] | –
CC(CCc1ccccc1)NC(C)C(O)c1ccc(O)cc1 (stereo not given) | 7.98% [at 42.5 µM] | –
CC(=NC#N)N(C)Cc1ccc(Cl)nc1 | 5.86% | –
CC1(C)CC/C(=C/c2ccc(Cl)cc2)C1(O)Cn1cncn1 (stereo not given) | 0.26% | –
CC(C)=CC1C(C(=O)OCc2cccc(Oc3ccccc3)c2)C1(C)C (stereo not given) | – | inactive
OC(c1ccc(F)cc1)(c1cncnc1)c1ccccc1Cl (stereo not given) | 2.2% | –
CC(C)(C)CC(C)(C)c1ccc(O)cc1 | – | 43.3 µM (active)
CCBr | -7.47% | –
O=C(O)C(F)(F)C(F)(F)C(F)(F)C(F)(F)C(F)(F)C(F)(F)F | 6.64% | –
CC(C)Oc1cccc(NC(=O)c2ccccc2C(F)(F)F)c1 | 0.493% | –
COC(=O)C1(O)c2ccccc2-c2ccccc21 | 7.16% | –
Clc1ccc(C(OCCN2CCCCC2)c2ccccc2)cc1 (stereo not given) | -5.59% [at 42.5 µM] | –
CN=CNc1ccc(C)cc1C | 4.89% | –
C[C@@H]1O[C@@H](O[C@H]2C[C@@H](O)[C@]3(CO)[C@H]4[C@H](O)C[C@]5(C)[C@@H](C6=CC(=O)OC6)CC[C@]5(O)[C@@H]4CC[C@]3(O)C2)[C@H](O)[C@H](O)[C@H]1O | – | 0.073 µM (active)
O=C(NC(=O)c1ccccc1Cl)Nc1ccc(OC(F)(F)F)cc1 | 2.92% | –
C[Si](Cn1cncn1)(c1ccc(F)cc1)c1ccc(F)cc1 | – | inactive
CC1(C)COP(Oc2ccccc2)OC1 | 4.35% | –
CN(C)C(=S)[S-].CN(C)C(=S)[S-].[Cu+2] | – | 13.2 µM (active)
CN(N=O)C(N)=O | 2.88% | –
OCCCBr | 4.83% | –

Compound | viability change, negative = cytotoxic | Potency
CCCOc1nn(C(=O)NS(=O)(=O)c2ccccc2C(=O)OC)c(=O)n1C | 8.74% | –
Cc1cc(C)nc(Nc2ccccc2)n1 | 4.85% | –
Oc1cc(Cl)ccc1Oc1ccc(Cl)cc1Cl | – | 44.3 µM (active)
O=C(NC(=O)c1c(F)cccc1F)Nc1ccc(OC(F)(F)C(F)OC(F)(F)F)c(Cl)c1 (stereo not given) | -5.02% [at 42.5 µM] | –
CC(O)CCO (stereo not given) | – | inactive
O=C(O)C(F)(F)C(F)(F)C(F)(F)C(F)(F)C(F)(F)C(F)(F)C(F)(F)F | – | inactive
Oc1cc(Cl)c(Cl)c(Cl)c1 | – | 51.7 µM (active)
Nc1ccccc1C(=O)Oc1ccc2ccccc2c1 | -21.7% | –
N#CC(Cl)(Cl)Cl | 9.41% | –
CCCCCCCCCCCCCCCl | 6.52% | –
CCCCCCCc1ccc(O)cc1 | -5.77% | –
Oc1ccc2c3c1O[C@H]1[C@@H](O)C=C[C@H]4[C@@H](C2)NCC[C@@]341 | -2.4% | –
COc1cc(CC(C)N)c(OC)cc1Br (stereo not given) | -0.99% | –
CS(=O)(=O)c1ccc(C(=O)C2C(=O)CCCC2=O)c([N+](=O)[O-])c1 | 2.04% | –
NC1=NC(=O)C(c2ccccc2)O1 (stereo not given) | 8.13% [at 42.5 µM] | –
O=[N+]([O-])c1cc([N+](=O)[O-])c2ccccc2c1 | 0.77% | –
Cc1ccc2c(c1N)C(=O)c1ccccc1C2=O | – | inactive
COc1nn(CSP(=S)(OC)OC)c(=O)s1 | -10.4% | –
O=C1c2ccccc2C(=O)C1C(=O)C(c1ccccc1)c1ccc(Cl)cc1 (stereo not given) | -15% | –
Cc1ccc(Cl)c(O)c1 | 9.68% [at 42.5 µM] | –
